Source: the supplement of paper PMC12632987

biological target: UCHL1, P09936; test: median log2 fold change of GCK-ALFA target abundance (FLAG IP / Myc IP barcode read proportion) (log2 ratio); each designed protein is fused to an ALFA-tag nanobody in HEK293 cells to bring the named protein to FLAG-tagged glucokinase (GCK); Myc marks an untargeted standard; higher = target protein stabilised (more abundant); details: target protein: 3xFLAG-MCP-GCK-ALFA reporter; HEK293 landing pad (RPLP)
In short: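 HEK293 landing-pad cells received a recombined binder library fused to the ALFA nanobody and were induced with 2 μg mL^−1 doxycycline, then transfected with a plasmid encoding a FLAG-tagged target and a Myc-tagged standard. Lysates were collected after 48 h for anti-FLAG and anti-Myc immunoprecipitation, and the circular RNA barcodes were reverse transcribed, amplified and sequenced. Target abundance for each binder is the median log2 ratio of FLAG to Myc barcode read proportions. Barcodes had to reach a proportion of at least 10^−7 in both replicates, each binder needed at least 3 barcodes per replicate, a pseudocount of 10^−6 was applied, and the two replicates were pooled.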

Sequence of UCHL1, P09936 (P09936 whole entry, looked up, the tested form may be a part): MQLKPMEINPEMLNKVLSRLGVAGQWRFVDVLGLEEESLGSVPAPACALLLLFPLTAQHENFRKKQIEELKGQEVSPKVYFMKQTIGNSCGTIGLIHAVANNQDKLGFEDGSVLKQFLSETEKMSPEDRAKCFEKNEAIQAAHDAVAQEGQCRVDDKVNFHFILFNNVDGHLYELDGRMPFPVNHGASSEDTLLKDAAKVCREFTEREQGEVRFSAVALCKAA

| Binder | median log2 fold change |
| --- | --- |
| uchl1_2_7547 (protein) KTEFVGVLVTITSVNPETGETFVARRTLIGTASSIEAMAKEIKELALAFKADTKGDTTVDVEVVVSSKEVAEKAKKALEELKKELEAEGIKFNYKITVVE | -0.0935 |
| uchl1_2_7551 (protein) KSVFVGVLVTIRATDAATGETLVSRRTLIGTESSIKKLAEEVKELVLEFKARTGGPVEVDITVYSSKEEVAKKAKEEFEKLKKELAAEGVTANVNVILSK | -0.159 |
| uchl1_2_7556 (protein) KTVFVGVAIDLTSTNPETGEVFRSRRTLIGTASAIEAMAEEVRELILRFREETGGPVEVRILVVSSDEAVARRLVALLEAMAAELAAEGVTVTVTRRVLK | -0.249 |
| uchl1_2_7544 (protein) KTKFVGVKVTLTSYDEKTGKEYKSTHTLIGTEEAVEAMAKEIAELIRTFYDATGVPVKVDVTIYSSSEEVAEKLEKELKKEVEKLKKEGIDVTLTITKKV | -0.358 |
| uchl1_2_7541 (protein) KTKFIGVLVTLTSYDAATGRTYRARRTLIGTESGIEAMAAEVAELVRTFHDATGQPVAVDVRIVSSDEAVAEALEAALKAAEAALKAEGVDVTLTITKDV | -0.304 |
| uchl1_2_7570 (protein) KTVFVGVLVTLTSKDAKTGKTYKSRRTYIFTESSIEALAKEIKEDALAFQKDVGVPVTVDIKIYSTKEEVVKKTKAVLEKMAEELAKEGIKVNITGTVVK | -0.683 |
| uchl1_2_7548 (protein) KAEFVGALVTITSTNPETGEVRVARRTLIGLASDIDALMEEIERLVLDFQADTGGATRVRIRIVVSSEEVAERARAAAEEMKARLAAEGIEVEVEIEVVE | -0.489 |
| uchl1_2_7564 (protein) KTIFIGVLVELIAEDEETGKVYRSRHTYIFTESAIDALVEQIKEDALAFKEQTGVPVRVRIHIVSTNEEVVKKLKEKLEEMAEELKKEGIEVEISYTVVK | -0.635 |
| uchl1_2_7560 (protein) KTQFVGVRVDITSLNPETGEVFRARRTLIGTEDSLEAMLEEVRRLVLDFKEQYGGETRVEIRITVSTEETGERAKRLAEELKEELEKEGIEVEVEVEVAK | 0.0724 |
| uchl1_2_7563 (protein) ETVFVGVLVTLTAENAETGETFRSRRTYIFTESAIDALVAEIERDALAFREQTGVPVTVDIHIVSTDEAVVRRLEAALRAMAERLAAHGITVNISSTVVR | -0.142 |
| uchl1_2_7562 (protein) KPVFIGVLVTLTAEDKETGKTYRSRRTLIFTESAIEALAEEIKELALNFRDTVGVPVKVEIKVFSTDEAVVERTVAILEKMAEELAKEGIEVTITGEVVK | -1.04 |
| uchl1_2_7540 (protein) KSVFVGVLVTLRSYDEATGKEYVSRRTLIGTEDSIEALAEEVAELIRAFYEQTGVPVQADVTIVSSSREVAERLAEALRAREAELRAEGVDVTLTITVRV | -0.377 |
| uchl1_2_7542 (protein) KPKFIGLKVTLTSYDEKTGKTYKATRTLIGTESGIEAMAKEVGELVRTFYDATGVPVKVDVTIVSSDEEVAKKLEEALRKMEEELKKEGVPVELNIKKEV | -0.0683 |
| uchl1_2_7546 (protein) KTQFVGALVKMEAYDEETGKTYKSTRTLIGTADAIEKMAEEIYELALNFKDTVGVPVKVKVDVVVASEETKKKAEAALKKMKEKLKKEGIEVEVKVTVVE | -1.13 |
| uchl1_2_7559 (protein) KTKFVGVLVKVEAVDEKTGKVKKARRTFIGTEENIEKLVEEIEKYVLEFQKEHGKDVKVKIHGVVSDEETAEKLKKKLEEMKKRLEKEGIKVEIEVTVAK | -0.255 |
| uchl1_2_7550 (protein) EPRFVGVLVTVTSTNPETGEVFRSRRNFIGTADAVAAMMAEVEEYVLRFKEVNGGAVAVDLHVVVSTEEDAARARAEAAKLAARLAAEGITATVTVTVVE | -0.0947 |

| Binder | median log2 fold change |
| --- | --- |
| uchl1_2_7555 (protein) ASQFVGVLVTITAKDEKTGKTYVSRRTLIGTAESIEKMVEEIKELVLRFKDITKAPVEVKIEVYVSTEETAERMEKELEKLKEELEKKGVKVEIEVHVVE | -0.856 |
| uchl1_2_7554 (protein) ETKFVGVLVEIESVNPETGKEYKSRRTLIGTASAIEKLAEEVLELVRTFKEKTKAPVKVKVTVYVSDEETAKKAEKEFKKLEEELKKEGVEVEVEVIVVK | -0.73 |
| uchl1_2_7539 (protein) KTKFVGALVEITAKDEKTGKVYRSRRTLIGTESAIEAMAKEIKELVLNFKEETGVPVEVKVTVYAENKETAEKMKKELEKMAKELAKEGIKVEIEVKLVE | -0.811 |
| uchl1_2_7552 (protein) KTQFVGVLVTITSTNPETGEVKTVRKTLIGTEEGIEAMAKEILEMALEFKEQTKGPVEVKVEVVVSTEETAKKMEEELKKLEEELKKEGIKVEVEVKVVK | 0.325 |
| uchl1_2_7558 (protein) KSEFVGVKVTITAEDPETGKVYVAKRTFIGLASDIEKLVEEVKKLVLEFKADKKVPVKVKIEAVVSSEETAERLKKELEKMKKELAKEGIEVEITVKVVK | -0.285 |
| uchl1_2_7543 (protein) KPVFVGVLLELEARDEATGRVYRARRTLIGTEDGIEAMAEEVRRLVREFWEATGVPVRARVTIVSTREEVAERLRRALEAAHEELRAEGIDVTLEITVRV | 0.327 |
| uchl1_2_7565 (protein) ETIFIGVLVTLTSRDEATGKVYRSRRTLIFTESAIDALVEEIKEDALAFKAQTGVPVTVNIHIVSTNEEVVEKLKKKLEEMAKELAKEGITVNISYTVVK | -0.661 |
| uchl1_2_7566 (protein) ETVFVGVKVTLTSYDEKTGKTYKSTRTLIFTESSIDAAVEEIRELALSFREQVGVPVKVEIHIVSTREEVLERLKEKLEEMAEELKEEGIEVEISGEVVK | -0.335 |
| uchl1_2_7538 (protein) KTRFVGVLVKITAKDEKTGKVYRARRTLIGTASGIPAMAEEVERLVLEFQERTGVPVRVEVHVYASDEETAELARREFERMAERLAEHGIEVTVTVTVVE | -0.55 |
| uchl1_2_7567 (protein) KPVFIGVKLTLTSKDEKTGKTYKSTHTLIFTESAIDKLVEEIERLALEFQKATGVPVTANIEVYSTDKEVLEKLMKKLKEMAKRLAKEGIKVNIEGKLVE | -0.668 |
| uchl1_2_7549 (protein) EPQFVGVLVTVTSTNPETGKVYKSRRNFIGTADAIPALFKEVLEYVLTFKEANGGKTKVKLEIVVSTKEVAEKAKKEAEKLKKELAKEGIEAEVKITVVE | -0.1 |
| uchl1_2_7557 (protein) KSEFVGVLVTITARDEETGEVKVARRTFIGLAEDIEKLVEEIKKLVLEFKAQYNVPVEVDIKAVVSSEETAEKLKKELEKMKKELEKEGITVNIEVEVVE | -0.214 |
| uchl1_2_7568 (protein) KTVFVGVKVTLTSENKETGKTYKSTHTLIFTESAIEKLVEEIERLALEFKDATGVPVKVDIEVYSTDEEVLKKLMKELKKMAERLKKEGIEVNITGTLVK | -0.4 |
| uchl1_2_7545 (protein) KTKFVGVLVTLRSYDPETGREYVSRRTLIGTEEAVEAMAEEIAELIRRFHDRTGVPVDVDVTIYSSSKEVAEELKKKLEEEVKKLKAEGIDVTLTVTLKV | 0.0138 |
| uchl1_2_7569 (protein) KTVFVGVKVTLEAYDEKTGKRYRSRHTLIFTEDSIEALAKEIKELALDFQKDVGVPVTVNIEVYSTDEAVVKKTMAVLEKMAKELAKEGIKVNITGTVVK | -1.14 |
| uchl1_2_7553 (protein) KTKFVGVLVTIRAVNPETGKEYRSRRTLIGTADAIEALAEEVYELVLRFKEATGAPVEVDVRVYVSDEETAERAREAFKKLEERLKAEGVKARVEVTVVK | -0.615 |
